This is an account of results in PubChem BioAssay AID1028 (SRMLSC, 2008).

This assay deals with diphosphomevalonate decarboxylase (Streptococcus pneumoniae D39) (UniProt Q9FD53). Put plainly: diphosphomevalonate decarboxylase inhibitor confirmation – biochemical, cuvette format, coupled NADH fluorescence (AID 1028). Particulars: purified DPM-DC, rate, at 50 µM, hits give high values.

Each structure is given as a SMILES string. Measured potencies and affinities stand elsewhere. Values without a mark were called inactive.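 Rule for the calls: active = enzyme inhibitor confirmed by dose series, half-maximal inhibitory concentration at most 40 µM; inactive = the rest.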

By inhibition is commonly meant how much of the control response was suppressed. Turning to `Cc1ccc(C)c(-c2nc3c(N)cccc3o2)c1`, the inhibition is 6.19%.

Turning to `COc1ccc2nc(-c3ccc(F)cc3)oc2c1`, the inhibition is 4.34%.

On to `COc1ccc2oc(-c3cccc(C)c3)nc2c1`, for which the inhibition is 2.37%.

Take `COc1ccccc1-c1nc2ccccc2o1`: the inhibition is 6.39%.
